This is part of a sample that, as a whole, favours compounds with a hit. Of some 83,000 tested, about 20% had one in any assay.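 The test compound was applied at a single concentration to cells in 96-well plates for 48 hours, and percent growth was recorded.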 A number with no mark means an inactive call. Calls of active or inactive are those of the source. How the source made its calls: active means growth percent below 10; inactive means the rest.

Test systems include T-47D breast; BT-549 breast; MDA-MB-435 melanoma; SW-620 colon; MCF7 breast; HCT-116 colon; HCC-2998 colon; KM12 colon.
Assay in all cases: NCI-60 one-dose screen, 48 h (100 = growth as untreated, 0 = no growth, -100 = all killed)
What all share (conditions): 10 µM unless noted

Turning to `CCC(C)[C@@H]1NC(=O)[C@@H]2CCCN2C(=O)[C@H](Cc2ccccc2)NC(=O)[C@@H]2CCCN2C(=O)[C@H](Cc2ccccc2)NC(=O)[C@@H]2CCCN2C(=O)[C@H](Cc2ccccc2)NC1=O` (stereo partly drawn), the growth with T-47D breast was 98.9%; in the assay on BT-549 breast it was 109%; in the assay on MDA-MB-435 melanoma, 112%; in the assay on SW-620 colon it was 105%; in the assay on MCF7 breast it was 87.5%; in the assay on HCT-116 colon, 113%. Further, the growth is 106% in the assay with HCC-2998 colon and 121% in the assay with KM12 colon.

For the compound `COc1ccc(C2Nc3ccccc3-n3cccc32)cc1` (stereo not drawn), the growth in the assay with T-47D breast was 84.2%; in the assay on BT-549 breast, 97.1%; with MDA-MB-435 melanoma, 103%; in the assay on SW-620 colon, 100%; in the assay on MCF7 breast it was 95.7%; in the assay on HCT-116 colon, 94%. The values for the growth with HCC-2998 colon and in the assay on KM12 colon were 103% and 98.7%, respectively.

For the compound `Cn1c(=O)c2[nH]c(C(O)C(O)C(O)C(O)CO)nc2n(C)c1=O` (stereo not drawn), the growth with T-47D breast was 90.8%; with BT-549 breast, 108%; in the assay with MDA-MB-435 melanoma, 108%; in the assay on SW-620 colon, 102%; in the assay on MCF7 breast, 97.9%; with HCT-116 colon it was 106%. Besides, the growth in the assay with HCC-2998 colon was 103%; with KM12 colon it was 101%.

With `CC(=O)/C(=C/c1cccc(Cl)c1)C(=O)c1ccccc1`, the growth in the assay on T-47D breast was 63.6%; in the assay on BT-549 breast it was 72.6%; in the assay on MDA-MB-435 melanoma, 72.7%; with SW-620 colon it was 71.3%; with MCF7 breast, 34%; with HCT-116 colon, 41.7%. Moreover, the results for the growth with HCC-2998 colon and in the assay on KM12 colon were 99.9% and 54.8%, respectively.

Regarding `COc1ccc2nc(NC(=O)c3cccnc3Nc3cc(OC)c(OC)c(OC)c3)sc2c1`, the growth in the assay with T-47D breast was -7.17% (active); in the assay with BT-549 breast, -90.5% (active); with MDA-MB-435 melanoma, 7.52% (active); in the assay on SW-620 colon, 27.8%; with MCF7 breast, 8.16% (active); in the assay on HCT-116 colon, -2.4% (active). For the same compound, the growth in the assay with HCC-2998 colon was 77.8%; in the assay with KM12 colon, 11.9%.

For the compound `CCOC(=O)/C=C/c1ccc(C(=O)OCC)[nH]1`, the growth in the assay on T-47D breast is 34.9%; in the assay on BT-549 breast it was 88.2%; in the assay with MDA-MB-435 melanoma, -39.5% (active); in the assay with SW-620 colon, 19.2%; in the assay on MCF7 breast, 25.7%; in the assay on HCT-116 colon, 26.3%. Further, the growth in the assay on HCC-2998 colon was 44.1%; in the assay with KM12 colon, 26.6%.

For the compound `COc1ccc(CN(c2ccc(C)cc2)C2OC(=O)c3ccccc32)cc1OC` (stereo not drawn), the growth with T-47D breast was 95.2%; in the assay with BT-549 breast, 106%; with MDA-MB-435 melanoma, 100%; in the assay on SW-620 colon, 99.2%; with MCF7 breast, 92.5%; in the assay on HCT-116 colon it was 105%. The growth with HCC-2998 colon and in the assay on KM12 colon was 102% in each case.

Turning to `O=c1[nH]c(-c2ccccn2)nc2sc3c(c12)CCCCC3`, the growth is 33.8% in the assay with T-47D breast; 70.1% in the assay on BT-549 breast; 55.7% in the assay on MDA-MB-435 melanoma; 29.5% in the assay with SW-620 colon; 32.9% with MCF7 breast; 24.7% with HCT-116 colon. In addition, the growth in the assay on HCC-2998 colon is 68.7%; in the assay on KM12 colon, 39.4%.

Take `CCCCCCCCCCCCCC(=O)C(C)N` (stereo not drawn): the growth in the assay on T-47D breast is -30.2% (active); in the assay on BT-549 breast it was 66.9%; with MDA-MB-435 melanoma it was 78.5%; in the assay on SW-620 colon, 80.4%; in the assay with MCF7 breast, 34%; in the assay on HCT-116 colon it was 59.2%. Further, the growth with HCC-2998 colon is 55.1%; in the assay on KM12 colon it was 22.1%.

`COc1ccccc1/C=C(/C(=O)c1ccccc1)c1ccccc1`: the growth was 103% in the assay on T-47D breast; 92.4% with BT-549 breast; 107% in the assay with MDA-MB-435 melanoma; 101% with SW-620 colon; 110% in the assay with MCF7 breast; 83.5% with HCT-116 colon. In addition, the growth in the assay on HCC-2998 colon was 107%; with KM12 colon it was 98.1%.

As for `NCCN1CCN(c2nccc(-c3ccc4ccccc4c3)n2)CC1`, the growth was 43.1% with T-47D breast; 82.2% in the assay with BT-549 breast; -26.4% (active) in the assay on MDA-MB-435 melanoma; -37.9% (active) in the assay on SW-620 colon; 51.2% in the assay with MCF7 breast; 3.52% (active) in the assay on HCT-116 colon. For the same compound, the growth was 14% with HCC-2998 colon and 48.1% with KM12 colon.

Turning to `O=C(CN1CCN(c2cc3c(cc2F)c(=O)c(C(=O)O)cn3C2CC2)CC1)Nc1cc(=O)[nH]c(=O)[nH]1`, the growth was 103% in the assay with T-47D breast; 83.3% in the assay on BT-549 breast; 102% with MDA-MB-435 melanoma; 95.4% in the assay with SW-620 colon; 101% in the assay with MCF7 breast; 91.2% in the assay on HCT-116 colon. The growth was 98.1% with HCC-2998 colon and 108% with KM12 colon.

Take `CCOC(=O)/C=C/C(=O)[C@H](CC(C)C)NC(=O)[C@H](Cc1ccccc1)NC(=O)OCc1ccccc1`: the growth with T-47D breast was 8.32% (active); in the assay on BT-549 breast it was 69.2%; with MDA-MB-435 melanoma, 75.8%; with SW-620 colon, 13.8%; in the assay on MCF7 breast, 19.7%; with HCT-116 colon, 47.6%. Moreover, the growth was 99.2% in the assay with HCC-2998 colon and 94.5% in the assay with KM12 colon.

`COc1cc(C#N)cc(OC)c1OCCN(CCOc1c(OC)cc(C#N)cc1OC)S(=O)(=O)c1ccc(C)cc1`: the growth in the assay with T-47D breast is 96.3%; in the assay on BT-549 breast, 107%; in the assay on MDA-MB-435 melanoma it was 114%; with SW-620 colon, 99.6%; in the assay with MCF7 breast, 108%; with HCT-116 colon it was 81.6%. Also, the growth was 94.8% with HCC-2998 colon and 108% in the assay on KM12 colon.

For the compound `CCOC(=O)c1c2c(n3ccc(NC(=O)CCN(CC)CC)cc13)C(=O)c1ncccc1C2=O`, the growth with T-47D breast was 55.9%; in the assay on BT-549 breast it was 75.9%; in the assay on MDA-MB-435 melanoma it was 32.7%; in the assay on SW-620 colon, 49.3%; with MCF7 breast, -8.59% (active); in the assay on HCT-116 colon, 49.3%. For the same compound, the growth in the assay with HCC-2998 colon is 83.1%; in the assay on KM12 colon it was 63.5%.

With `O=C(Nc1cccc2c1C(=O)c1cccc(Nc3cccc4c3C(=O)c3cccc(NC(=O)c5ccccc5)c3C4=O)c1C2=O)c1ccccc1`, the growth with T-47D breast was 116%; with BT-549 breast, 113%; in the assay with MDA-MB-435 melanoma, 104%; with SW-620 colon it was 109%; with MCF7 breast, 107%; in the assay with HCT-116 colon, 109%. Besides, the growth with HCC-2998 colon and with KM12 colon was 114% throughout.

The record behind these values is PubChem BioAssay (NCI).
